Data reported in PubChem BioAssay.
Where “and” joins values, the source holds several entries; their conditions need not be identical. Equal values may be shown once. Calls of active or inactive are those of the source.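 How the source made its calls, unless noted: active means thallium flux through the channel raised or lowered by more than 3 SD from vehicle-only wells, actives on both sides; inactive means the rest.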

How the values were obtained:
[1] = Wnt pathway potentiators raising nuclear beta-catenin – imaging, WNT3A-conditioned medium, mouse C2C12, NPC library, primary screen (AID 1117326; in the data active means nuclear beta-catenin stimulation mostly above about 4.2%, no sharp cut-off; inactive means mostly below about 10%); conditions: stronger effect = higher value
[2] = stimulators of insulin release from INS-1E, primary screen, cell-based, 5 mM glucose, NPC library (AID 1117329;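 active means compound raises insulin release from rat beta cells at 5 mM glucose, no numeric limit stated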); conditions: rat INS-1E insulin secretion, at 10 µM, stronger effect = higher value
[3] = growth inhibition of GSK3B-pretreated HCT116 cells – cell-based, CellTiter-Glo, 0.2 to 20 µM (AID 1117336;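 active means compounds lowering colon cancer cell viability after pretreatment blocking the GSK3B kinase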); conditions: HCT116 viability after GSK3B inhibitor, at 20 µM, stronger effect = higher value
[4] = inhibition of endothelial tube formation, primary screen, imaging, VEGF stimulated, CD31 staining, tube area, NPC library (AID 1117340;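 active means compound that reduces growth-factor-driven endothelial tube area in a mixed cell culture, no cutoff stated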); conditions: VEGF-stimulated ADSC/ECFC co-culture, at 10 µM, stronger effect = higher value
[5] = GLP1 release stimulators, primary, NCI-H716, NPC library (AID 1117341;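 active means compound raises GLP1 secretion from the human gut endocrine cells, with no numeric limit stated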); conditions: NCI-H716 cells, at 10 µM, stronger effect = higher value
[6] = HCT116 colon cancer cell growth inhibition, primary screen, CellTiter-Glo luminescence, NPC library (AID 1117342;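 active means compounds that lower survival of HCT116 colon cancer cells in the luminescence readout, no numeric limit stated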); conditions: at 20 µM (top of the series)
[7] = reduced SW480 viability measured with CellTiter-Glo, NPC library, primary (AID 1117343;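 active means compounds that lower viability of the colon cancer cells in the luminescence readout, with no numeric limit stated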); conditions: CellTiter-Glo luminescence; at 20 µM (top of the series)
[8] = NPC library primary testing for decreased DLD-1 cell viability via CellTiter-Glo (AID 1117346;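 active means compounds that lower survival of DLD-1 colon cancer cells in the luminescence readout, no cutoff given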); conditions: DLD-1 viability, CellTiter-Glo luminescence; at 20 µM (top of the series)
[9] = biological target: 6-phosphogluconate dehydrogenase, decarboxylating (Homo sapiens) (UniProt P52209); assay: inhibition of human phosphogluconate dehydrogenase – biochemical, recombinant enzyme, NADPH absorbance, primary screen (AID 1159550;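 active means at least 20% inhibition of 6-phosphogluconate dehydrogenase activity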); conditions: recombinant 6PGD, NADPH absorbance 341 nm; at 10 µM; stronger effect = higher value
[10] = EMT-state selective cytotoxicity in co-culture – imaging, PC-3E GFP, TEM4-18 mCherry, primary screen (AID 1345086;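 active means compounds killing one labelled cell type while sparing the other, by normalised counts and ratio limits, not self-fluorescent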;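 on all read-outs here: cells exposed to compound for 72 h before imaging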;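 on red/green cell ratio (normalised): normalised mesenchymal count divided by normalised epithelial count so high means epithelial killing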); conditions: PC-3E GFP / TEM4-18 mCherry co-culture, imaging cell counts, at 1 µM; for red/green cell ratio (normalised): actives lie on both sides, counts scaled to control wells, 1 = unselective
[11] = MELAS cybrid and Rieske KO viability enhancers – cell-based, MELAS cybrids, Rieske KO mouse fibroblasts, CellTiter-Glo, primary screen (AID 1508586;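 active means mean z-score across replicates of 1.96 or higher in either the MELAS or the Rieske mutant cell line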;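 further: z relative to plate mean and SD of compound and empty wells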); conditions: low glucose
[12] = biological target: NAD(+) hydrolase SARM1 (Homo sapiens) (UniProt Q6SZW1); assay: blocking NAD cleavage by SARM1 SAM-TIR – cell lysate, NAD-Glo luminescence (AID 1508614;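 active means compound whose remaining NAD level is above about 45 nM, limit read from the data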); conditions: SAM-TIR HEK293T lysate NADase, at 1 µM, stronger effect = higher value
F380Y = assay: BK channel mutant inhibitors and activators – cell-based, U2OS BacMam, thallium flux, beta subunits, selectivity assay, profiling panel (AID 1259406); conditions: U2OS BacMam BK variants, at 30 µM;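 further: initial slope of Thallos dye fluorescence rise after thallium is added; log ratio against the mean of 0.3% DMSO vehicle wells on the same plate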
F380Y/beta1 = assay: as above; conditions: U2OS BacMam BK variants, at 30 µM
F380Y/beta2Delta = assay: as above; conditions: U2OS BacMam BK variants, at 30 µM
F380Y/beta4 = assay: as above; conditions: U2OS BacMam BK variants, at 30 µM
[13] = biological target: Calcium-activated potassium channel subunit alpha-1 (Homo sapiens) + Leucine-rich repeat-containing protein 26 (Homo sapiens) (UniProt Q12791+Q2I0M4); assay: as above; conditions: U2OS BacMam BK variants, F380Y/Slo1WT/gamma1, at 30 µM
R275C = assay: as above; conditions: U2OS BacMam BK variants, at 30 µM
[14] = viability loss with induced miR-34 in A549 – imaging, A549 dox-inducible miR-34, nuclei and caspase counts, primary screen (AID 1347080;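 active means compounds whose cell count with miR-34 switched on is under 0.7 times the count with it off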); conditions: A549 miR-34 inducible, Hoechst nuclei count, 48 h
[15] = measured here: epithelial PC-3E GFP cell survival
[16] = measured here: mesenchymal TEM4-18 mCherry cell survival
[17] = MELAS cybrid survival, CellTiter-Glo 48 h, stronger effect = higher value
[18] = Rieske KO mouse fibroblast survival, CellTiter-Glo 72 h
[19] = stronger effect = lower value, cell number ratio, induced over uninduced
[20] = measured here: relative caspase fold change +Dox/-Dox
[21] = measured here: total cells with miR-34 induction, stronger effect = lower value
[22] = measured here: total cells without miR-34 induction

Calcium-activated potassium channel subunit alpha-1 (Homo sapiens) + Leucine-rich repeat-containing protein 26 (Homo sapiens), sequence (Q2I0M4 whole entry, looked up, one chain of several): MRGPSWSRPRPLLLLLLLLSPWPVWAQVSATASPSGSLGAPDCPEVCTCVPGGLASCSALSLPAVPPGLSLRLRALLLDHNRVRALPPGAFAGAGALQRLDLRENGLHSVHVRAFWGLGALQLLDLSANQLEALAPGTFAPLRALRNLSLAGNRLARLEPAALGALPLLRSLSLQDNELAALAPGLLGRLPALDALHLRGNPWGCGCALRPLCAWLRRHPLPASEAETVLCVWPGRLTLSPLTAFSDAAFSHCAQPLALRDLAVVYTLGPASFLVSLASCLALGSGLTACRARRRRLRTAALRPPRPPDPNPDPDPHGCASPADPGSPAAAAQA
NAD(+) hydrolase SARM1 (Homo sapiens), sequence (Q6SZW1 whole entry, looked up): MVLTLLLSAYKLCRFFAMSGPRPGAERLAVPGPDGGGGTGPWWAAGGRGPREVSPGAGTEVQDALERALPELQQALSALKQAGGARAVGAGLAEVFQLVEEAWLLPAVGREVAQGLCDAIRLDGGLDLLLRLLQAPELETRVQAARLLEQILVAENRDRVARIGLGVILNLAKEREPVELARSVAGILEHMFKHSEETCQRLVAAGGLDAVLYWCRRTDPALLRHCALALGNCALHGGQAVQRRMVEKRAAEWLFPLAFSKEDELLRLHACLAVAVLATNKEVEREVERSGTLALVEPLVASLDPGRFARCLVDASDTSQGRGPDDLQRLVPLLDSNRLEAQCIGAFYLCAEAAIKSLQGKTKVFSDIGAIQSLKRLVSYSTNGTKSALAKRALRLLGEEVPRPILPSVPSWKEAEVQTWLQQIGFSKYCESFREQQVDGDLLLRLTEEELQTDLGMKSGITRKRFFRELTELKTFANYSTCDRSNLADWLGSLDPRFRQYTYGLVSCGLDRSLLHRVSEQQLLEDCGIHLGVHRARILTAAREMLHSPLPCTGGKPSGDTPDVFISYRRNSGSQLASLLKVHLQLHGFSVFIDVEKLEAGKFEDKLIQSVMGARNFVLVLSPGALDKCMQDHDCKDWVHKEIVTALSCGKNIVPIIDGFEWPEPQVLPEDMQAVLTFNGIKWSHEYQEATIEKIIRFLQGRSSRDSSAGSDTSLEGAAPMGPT
6-phosphogluconate dehydrogenase, decarboxylating (Homo sapiens), sequence (P52209 whole entry, looked up): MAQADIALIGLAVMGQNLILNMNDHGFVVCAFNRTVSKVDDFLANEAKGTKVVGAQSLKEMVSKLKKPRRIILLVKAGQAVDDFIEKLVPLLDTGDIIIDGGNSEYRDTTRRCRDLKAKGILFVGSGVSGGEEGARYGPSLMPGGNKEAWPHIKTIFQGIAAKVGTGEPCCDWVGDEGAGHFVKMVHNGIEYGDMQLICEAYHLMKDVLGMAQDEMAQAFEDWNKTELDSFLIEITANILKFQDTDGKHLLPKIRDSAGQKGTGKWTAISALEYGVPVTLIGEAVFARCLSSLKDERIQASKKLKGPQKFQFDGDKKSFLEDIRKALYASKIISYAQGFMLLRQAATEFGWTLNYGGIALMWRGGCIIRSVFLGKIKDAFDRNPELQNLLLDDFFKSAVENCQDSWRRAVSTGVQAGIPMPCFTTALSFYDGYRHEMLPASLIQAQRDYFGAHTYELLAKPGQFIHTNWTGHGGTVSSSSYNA

COc1cc2nc(N(C)CCCNC(=O)C3CCCO3)nc(N)c2cc1OC (centres undefined)
nuclear beta-catenin stimulation ([1]; at 10 µM): 1.8% (inactive) | nuclear beta-catenin stimulation ([1]; stimulation, at 2 µM): 1.8% | insulin secretion stimulation [2]: -0.3% (inactive) | viability decrease [3]: -24.4% (inactive) | tube area decrease [4]: -4.5% (inactive) | GLP1 secretion stimulation [5]: 14.6% (inactive) | inhibition of viability [6]: 21.1% (inactive) | viability decrease (inhibition) [7]: 19.4% (inactive) | viability decrease (inhibition) [8]: 0.1% (inactive) | inhibition [9]: 0.608% (inactive) | red/green cell ratio (normalised) [10]: 0.93 (inactive) | normalised cell number [10, 15]: 1.18 | normalised cell number [10, 16]: 1.09 | z-score [11, 17]: -0.397 (inactive) and -0.012 (inactive) | z-score [11, 18]: 0.382 and 0.0438 | remaining NAD [12]: 10 nM (inactive) | log fold change Tl+ flux (F380Y): 0.0271 (inactive) | log fold change Tl+ flux (F380Y/beta1): -0.0154 (inactive) | log fold change Tl+ flux (F380Y/beta2Delta): 0.0311 (inactive) | log fold change Tl+ flux (F380Y/beta4): 0.00267 (inactive) | log fold change Tl+ flux [13]: -0.0369 (inactive) | log fold change Tl+ flux (R275C): -0.0434 (inactive)

Cc1ncc([N+](=O)[O-])n1CC(C)O (centres undefined)
nuclear beta-catenin stimulation ([1]; at 10 µM): 3.5% (inactive) | nuclear beta-catenin stimulation ([1]; stimulation, at 2 µM): 1.6% | insulin secretion stimulation [2]: -0.9% (inactive) | viability decrease [3]: -3.45% (inactive) | tube area decrease [4]: -13.6% (inactive) | GLP1 secretion stimulation [5]: 4.1% (inactive) | inhibition of viability [6]: -0.3% (inactive) | viability decrease (inhibition) [7]: 5.3% (inactive) | viability decrease (inhibition) [8]: -0.75% (inactive) | inhibition [9]: -1.51% (inactive) | red/green cell ratio (normalised) [10]: 0.83 (inactive) | normalised cell number [10, 15]: 1.13 | normalised cell number [10, 16]: 0.94 | fold change [14, 19]: 0.961 (inactive) and 0.91 (inactive) | fold change [14, 20]: 1.68 and 0.635 and 1.41 | cell count [14, 21]: 9430 and 9630 and 9650 | cell count [14, 22]: 9820 and 10000 and 10600 | z-score [11, 17]: -0.319 (inactive) and 0.295 (inactive) and -0.342 (inactive) | z-score [11, 18]: 0.828 and -0.245 and -0.0796 | remaining NAD [12]: 10 nM (inactive) | log fold change Tl+ flux (F380Y): -0.058 (inactive) | log fold change Tl+ flux (F380Y/beta1): -0.0446 (inactive) | log fold change Tl+ flux (F380Y/beta2Delta): -0.00369 (inactive) | log fold change Tl+ flux (F380Y/beta4): 0.0424 (inactive) | log fold change Tl+ flux [13]: -0.0293 (inactive) | log fold change Tl+ flux (R275C): -0.115 (active)

CN1CCCC(n2nc(Cc3ccc(Cl)cc3)c3ccccc3c2=O)CC1 (centres undefined)
nuclear beta-catenin stimulation ([1]; at 10 µM): 1.5% (inactive) | nuclear beta-catenin stimulation ([1]; stimulation, at 2 µM): 1.7% | insulin secretion stimulation [2]: 5.8% (inactive) | viability decrease [3]: -40.4% (inactive) | tube area decrease [4]: 21.5% (inactive) | GLP1 secretion stimulation [5]: 5.5% (inactive) | inhibition of viability [6]: 64.8% (active) | viability decrease (inhibition) [7]: -0.2% (inactive) | viability decrease (inhibition) [8]: 37.8% (inactive) | inhibition [9]: 6.29% (inactive) | red/green cell ratio (normalised) [10]: 0.89 (inactive) | normalised cell number [10, 15]: 1.16 | normalised cell number [10, 16]: 1.03 | fold change [14, 19]: 0.849 (inactive) and 0.93 (inactive) and 0.906 (inactive) | fold change [14, 20]: 1.32 and 0.694 and 6.18 | cell count [14, 21]: 5140 and 8770 and 9440 | cell count [14, 22]: 6060 and 9430 and 10400 | z-score [11, 17]: -0.451 (inactive) and -0.0693 (inactive) | z-score [11, 18]: 0.19 and 0.396 | remaining NAD [12]: 10 nM (inactive) | log fold change Tl+ flux (F380Y): 0.248 (active) | log fold change Tl+ flux (F380Y/beta1): 0.109 (active) | log fold change Tl+ flux (F380Y/beta2Delta): 0.144 (active) | log fold change Tl+ flux (F380Y/beta4): 0.258 (active) | log fold change Tl+ flux [13]: 0.0633 (inactive) | log fold change Tl+ flux (R275C): -0.0931 (inactive)
